Measured values: PMC5515408, “Sequence-specific DNA binding by MYC/MAX to low-affinity non-E-box motifs”
Whole data set: some 4,500 sequences, median “log2 normalized fluorescence” near -0.34, cut for the highest 2% near 3.3. Shown is part of a subset that was picked to be rich in the highest values.

target: MAX:MAX (p21) (human, UniProt P61244-2 1-151); test: protein-binding microarray (anti-MAX antibody); PBM: 15 mM Tris-HCl pH 7.5, 100 mM KCl, 0.075% NP40, 7.5 mM beta-mercaptoethanol, 375 ng/ul BSA, 8 ng/ul poly(dA-dT):(dA-dT), 550 ng complex, 60 min, room tempe; high values mean tight binding; details: protein: recombinant; tags: 6xHis; chain copies: 2; label: 3' end of printed strand (linker) attached to glass slide; dsDNA, one strand shown
In short: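 Binding is reported as log2 normalized fluorescence. Recombinant His-tagged human MYC:MAX or MAX:MAX dimers expressed in E. coli (550 ng) were incubated with a custom Agilent glass array for 60 min at room temperature in Tris-KCl buffer, pH 7.5, containing NP40, BSA and poly(dA-dT) competitor. The array carried ~5000 unique 12-nt sequences, each spotted in triplicate and made double-stranded by primer extension, and bound protein was detected with anti-MAX and secondary antibodies and scanned at 543 nm.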

MAX:MAX (p21), sequence (P61244 other isoform, or with tags, fused parts or gaps): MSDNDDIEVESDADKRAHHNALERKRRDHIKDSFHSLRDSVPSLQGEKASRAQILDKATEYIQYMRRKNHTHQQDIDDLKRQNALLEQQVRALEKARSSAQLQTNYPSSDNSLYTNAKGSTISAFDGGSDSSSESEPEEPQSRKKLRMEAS

Q: “CCGGCTAACACGTAGTATTAATAGCTAAGATTACTATATCGACG” was tested. Which binding signal did it give?
A: The binding signal was 1.92 log2 normalized fluorescence.

Q: Which binding signal does the source give for “CCGGCTCGGACGTGGTATTAATAGCTAAGATTACTATATCGACG” here?
A: Its binding signal is 1.17 log2 normalized fluorescence.

Q: How did the binding signal turn out when “CCGGCTGACACGTGTGATTAATAGCTAAGATTACTATATCGACG” was run?
A: The binding signal was 3.24 log2 normalized fluorescence.

Q: For “CCGGCTGACACGTGTTCTTAATAGCTAAGATTACTATATCGACG”, which binding signal is on record?
A: The binding signal was 3.35 log2 normalized fluorescence.

Q: For “CCGGCTGACACGTGCACTTAATAGCTAAGATTACTATATCGACG”, which binding signal is on record?
A: Its binding signal is 3.13 log2 normalized fluorescence.

Q: “CCGGCTGACACGTGTACTTAATAGCTAAGATTACTATATCGACG” was tested. Which binding signal did it give?
A: The binding signal was 3.15 log2 normalized fluorescence.

Q: How did the binding signal turn out when “CCGGCTGCCACGTGCTTTTAATAGCTAAGATTACTATATCGACG” was run?
A: The binding signal was 3.14 log2 normalized fluorescence.

Q: With “CCGGCTTTCACTTGGTATTAATAGCTAAGATTACTATATCGACG” as the sequence, how does the binding signal read?
A: Its binding signal is -0.636 log2 normalized fluorescence.

Q: “CCGGCTGCCACGAGGAATTAATAGCTAAGATTACTATATCGACG” was tested. Which binding signal did it give?
A: Its binding signal is 3.34 log2 normalized fluorescence.

Q: For “CCGGCAACCACGTGGTATTAATAGCTAAGATTACTATATCGACG”, which binding signal is on record?
A: Its binding signal is 3.15 log2 normalized fluorescence.

Q: How did the binding signal turn out when “CCGGCTCGCACGTGGAATTAATAGCTAAGATTACTATATCGACG” was run?
A: The binding signal was 3.31 log2 normalized fluorescence.

Q: Which binding signal does the source give for “CCGGCCGACACATGGTTTTAATAGCTAAGATTACTATATCGACG” here?
A: The binding signal was 3.32 log2 normalized fluorescence.

Q: “CCGGCTGACTCGCTGTATTAATAGCTAAGATTACTATATCGACG” was tested. Which binding signal did it give?
A: Its binding signal is 0.114 log2 normalized fluorescence.

Q: With “CCGGCTGAGACACTGTATTAATAGCTAAGATTACTATATCGACG” as the sequence, how does the binding signal read?
A: Its binding signal is -0.484 log2 normalized fluorescence.

Q: For “CCGGCATTCACGTGGTATTAATAGCTAAGATTACTATATCGACG”, which binding signal is on record?
A: Its binding signal is 3.26 log2 normalized fluorescence.

Q: How did the binding signal turn out when “CCGGCTGATAAGTGGTATTAATAGCTAAGATTACTATATCGACG” was run?
A: Its binding signal is -0.651 log2 normalized fluorescence.

Q: Which binding signal does the source give for “CCGGCTGAGTCACTGTATTAATAGCTAAGATTACTATATCGACG” here?
A: Its binding signal is -0.498 log2 normalized fluorescence.

Q: “CCGGCTAACACGTCGTATTAATAGCTAAGATTACTATATCGACG” was tested. Which binding signal did it give?
A: Its binding signal is 2.38 log2 normalized fluorescence.

Q: “CCGGCTGCCTCGTGGTATTAATAGCTAAGATTACTATATCGACG” was tested. Which binding signal did it give?
A: Its binding signal is 3.36 log2 normalized fluorescence.

Q: Which binding signal does the source give for “CCGGCTGAACCGGCGTATTAATAGCTAAGATTACTATATCGACG” here?
A: The binding signal was -0.299 log2 normalized fluorescence.

Q: “CCGGCTGACTCAAGGTATTAATAGCTAAGATTACTATATCGACG” was tested. Which binding signal did it give?
A: Its binding signal is 0.208 log2 normalized fluorescence.

Q: “CCGGCGTTCACGTGGTATTAATAGCTAAGATTACTATATCGACG” was tested. Which binding signal did it give?
A: Its binding signal is 3.37 log2 normalized fluorescence.

Q: How did the binding signal turn out when “CCGGCTAACACGAGGTATTAATAGCTAAGATTACTATATCGACG” was run?
A: The binding signal was 3.28 log2 normalized fluorescence.

Q: How did the binding signal turn out when “CCGGCTGACACGCCATATTAATAGCTAAGATTACTATATCGACG” was run?
A: Its binding signal is 2.41 log2 normalized fluorescence.

Q: Which binding signal does the source give for “CCGGCTGAGGACATGTATTAATAGCTAAGATTACTATATCGACG” here?
A: Its binding signal is 0.549 log2 normalized fluorescence.

Q: “CCGGCAGACACGTGGTATTAATAGCTAAGATTACTATATCGACG” was tested. Which binding signal did it give?
A: Its binding signal is 3.08 log2 normalized fluorescence.

Q: Which binding signal does the source give for “CCGGCGCACACGTGCTATTAATAGCTAAGATTACTATATCGACG” here?
A: Its binding signal is 3.04 log2 normalized fluorescence.

Q: How did the binding signal turn out when “CCGGCTGACCCAAGGTATTAATAGCTAAGATTACTATATCGACG” was run?
A: The binding signal was -0.0673 log2 normalized fluorescence.

Q: How did the binding signal turn out when “CCGGCAAACACGTAGTATTAATAGCTAAGATTACTATATCGACG” was run?
A: The binding signal was 2.6 log2 normalized fluorescence.
